High-throughput results as filed in PubChem.
rRNA inh HTS: inhibitors of bacterial rRNA selective over humanized ribosomes; E. coli WT GFP vs humanized-ribosome RFP mutants, fluorescence, 24 h; active compounds read low; DMSO median 0, no signal -100; GFP signal change (wild-type ribosome), % (no concentration beside the values); hit rate 1.6% among 350,000; AID 720706;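 active = significant combined selectivity score with lowered wild-type GFP, culture density cut under 30%, mutant RFP and density less affected; inactive = any of these conditions unmet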
RAD52 anneal inh: inhibitors of human RAD52 DNA annealing; hit rate 0.46% among 360,000; recombinant RAD52 DNA annealing, FRET fluorescence; inhibition, % at 18.7 µM; AID 651710;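 active = every replicate showing at least 50% inhibition; inconclusive = mean inhibition at least 50% but not in every replicate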
Target sequence (P43351 whole entry, looked up): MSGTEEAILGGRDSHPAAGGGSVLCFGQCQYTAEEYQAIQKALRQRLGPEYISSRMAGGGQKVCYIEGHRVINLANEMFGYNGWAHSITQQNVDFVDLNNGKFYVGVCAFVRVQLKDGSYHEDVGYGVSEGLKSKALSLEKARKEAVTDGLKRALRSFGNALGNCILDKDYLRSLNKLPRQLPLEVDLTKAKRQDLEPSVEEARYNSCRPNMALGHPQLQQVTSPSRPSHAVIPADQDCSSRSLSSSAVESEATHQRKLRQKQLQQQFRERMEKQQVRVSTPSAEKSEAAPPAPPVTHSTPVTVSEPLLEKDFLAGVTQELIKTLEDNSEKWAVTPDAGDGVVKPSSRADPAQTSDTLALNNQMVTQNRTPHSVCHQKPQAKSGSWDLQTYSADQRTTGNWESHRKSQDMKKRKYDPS
NSD2 HMT inh: blocks human histone methyltransferase NSD2; inhibition, % at 12.5 µM; O96028; NSD2 peptide methylation, AlphaScreen, 120 min; hit rate 0.54% among 310,000; in the data active = inhibition above about 50%
MLL AF4-AF9 inh: blocks AF4 peptide binding to human AF9; P42568; AlphaScreen, biotin-AF4 peptide binding to FLAG-AF9; inhibition, % at 10 µM; hit rate 0.47% among 350,000; AID 651704;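 active = every replicate reaching a set inhibition limit, whatever the replicate mean, cut at about 25% in these data; inconclusive = mean inhibition reaches that limit but some replicates miss it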
CASP6 VEID inh: blocks human caspase-6 cleavage activity. P55212. purified caspase-6, Z-VEID-R110 cleavage fluorescence. inhibition, % at 12.5 µM. hit rate 0.53% among 350,000;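 active = mean inhibition across replicates at least about 35%, with every replicate also reaching that limit, limit read from the data; inconclusive = only one of the two criteria met; inactive = neither criterion met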
AlphaScreen intf: interferes with the AlphaScreen assay signal | AC50, µM (titrated, usually from 12 µM) | hit rate 45% among 530 | AlphaScreen interference counter-screen, signal luminescence | AID 720494 | shares compounds with MLL AF4-AF9 inh; cut-off not given, nearly all actives have AC50 up to about 14 µM
Numbers stand for hits; – = inactive; ? = inconclusive; · = no result given. Rows were chosen to be rich in hits. Some 2.5% of all compounds tested hit in one or more screens of this group.

SMILES	rRNA inh HTS	RAD52 anneal inh	NSD2 HMT inh	MLL AF4-AF9 inh	CASP6 VEID inh	AlphaScreen intf
COc1cc(OC)c(C=CC(=O)c2ccccc2O)c(OC)c1	–	–	–	–	–	·
C[C@H](CO)N1C[C@H](C)[C@@H](CN(C)Cc2ccc3c(c2)OCO3)Oc2ccc(NS(=O)(=O)c3ccc(F)cc3)cc2C1=O	–	–	·	–	–	·
CC(=O)N1[C@@H]2CN(S(C)(=O)=O)C[C@H]1C2c1ccc(-c2ccc(F)cc2)cc1 (some centres undefined)	–	·	·	·	·	·
C/C(=N\Nc1nc2ccccc2[nH]1)c1ccc2c(c1)OCO2	–	–	–	33	–	–
COc1ccc2ccccc2c1-c1sc(Nc2ccccc2)n[n+]1-c1ccc(F)cc1	–	–	·	43	–	–
O=C1N[C@H](c2ccccc2)COCc2cn(nn2)CC[C@@H](Cc2ccc(C(F)(F)F)cc2)C(=O)N[C@H](c2ccccc2)COCc2cn(nn2)CC[C@H]1Cc1ccc(C(F)(F)F)cc1	–	·	·	·	·	·
CCC(=O)N(C)C[C@H]1Oc2cc(C#Cc3ccncc3)ccc2S(=O)(=O)N([C@@H](C)CO)C[C@@H]1C	–	–	·	?	–	–
N#Cc1cccc(-c2ccc3c(c2)[C@@H]2[C@@H](CCN2C(=O)c2ccccc2F)[C@H](CO)N3)c1	–	–	·	–	–	·
CN(CCc1ccccc1)C(=O)c1ccc(NC(=O)Cc2ccc(NC(=O)C3CCN(C(=O)C4CCCC4)CC3)cc2)cc1	–	–	·	33	–	–
Fc1ccc(-[n+]2nc(Nc3ccccc3)sc2-c2c(Cl)cccc2Cl)cc1	–	–	·	34	–	–
CCN(CC)c1ccc(C(=C2C=CC(=[N+](CC)CC)C=C2)c2ccc(S(=O)(=O)O)cc2S(=O)(=O)[O-])cc1	–	–	–	60	–	7.9µM
S=c1[nH]nc2ccccn12	–	–	·	–	–	·
Oc1c(Br)cc(/C=N/n2c(-c3ccccc3)n[nH]c2=S)cc1Br	–	–	–	–	–	·
COc1ccc(C)cc1Nc1n[n+](-c2ccccc2)c(-c2c(Cl)cccc2Cl)s1	–	–	·	45	–	–
Cc1cc(C)c2sc(N(CCCN(C)C)C(=O)c3ccc(S(=O)(=O)N4CCCc5ccccc54)cc3)nc2c1	–	–	–	56	–	–
O=[N+]([O-])c1ccc2c(c1Nc1ccccc1)=NC1(CCCCC1)N=2	·	·	–	·	·	·
Oc1ccc(-c2cn3c(n2)SCC3)cc1	·	·	–	·	·	·
c1cc2c3c(cccc3c1)NC(c1ccc3c(c1)OCO3)N2	–	–	–	34	–	–
C[C@H](CO)N1C[C@H](C)[C@H](CN(C)C(=O)C2CC2)Oc2cc(Br)ccc2S1(=O)=O	–	–	·	–	–	·
O=C(C[C@@H]1C[C@@H]2c3cc(NC(=O)Nc4ccccc4F)ccc3O[C@@H]2[C@@H](CO)O1)NCc1cc(F)ccc1F	–	–	·	–	–	·
C#CCOCCOCCOCCNc1nc(N2CCN(C(=O)[C@H](CCCCN)n3cc([C@@H](N)C(C)CC)nn3)CC2)nc(N2CCN(C(=O)[C@H](CCCCN)n3cc([C@@H](N)CC(C)C)nn3)CC2)n1 (some centres undefined)	–	–	·	56	–	–
C#CCOCCOCCOCCNc1nc(N2CCN(C(=O)C([C@@H](C)O)n3cc([C@@H](N)CCCCN)nn3)CC2)nc(N2CCN(C(=O)C([C@@H](C)O)n3cc([C@@H](N)CCCCN)nn3)CC2)n1 (some centres undefined)	–	–	·	39	–	–
O=C(NCCCN1CCCC1=O)C1CCN(S(=O)(=O)c2cccc(C(F)(F)F)c2)CC1	–	–	–	27	–	–
CC(=O)Nc1ccc(S(=O)(=O)N(Cc2cccnc2)Cc2cc3ccc(C)cc3[nH]c2=O)cc1	–	–	–	–	–	·
COc1ccc(NS(=O)(=O)c2ccc3c(c2)CCO3)cc1	–	–	–	–	–	·
COCCn1c(SCC(=O)Nc2cc(C)on2)nnc1-c1ccco1	·	·	–	·	·	·
